# Source: PubChem BioAssay (EPA / NIEHS)
# More than one record can exist for a structure, and the calls need not agree. Activity calls are given as the source filed them. Rule for the calls: active = hit-call score of the fitted dose curve at least 0.9, where 1 is the maximum; inactive = score below 0.9.
# Read-out: Macrophage colony-stimulating factor (MCSF), CSF1 (gene 1435)
# Assay: BSK_hDFCGF_MCSF: BioMAP Diversity Plus: hDFCGF Assay for Macrophage colony-stimulating factor (MCSF) Biomarker Activity (AID 2283060)
# Details: primary human foreskin fibroblasts; actives raise or lower the signal
# In short: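 Primary human foreskin fibroblasts dosed with chemical; 24 h later, M-CSF quantified by ELISA; curves fitted in both directions vs DMSO negative control.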
SMILES,outcome,AC50
C[Si](C)(C)C(F)(F)C(F)(F)C(F)(F)F,inactive,–
O=C(NO)C1(NS(=O)(=O)c2ccc(Oc3ccc(F)cc3)cc2)CCOCC1,inactive,–
O=C1CN(N=Cc2ccc([N+](=O)[O-])o2)C(=O)N1,inactive,–
OC(Cn1cncn1)(Cn1cncn1)c1ccc(F)cc1F,inactive,–
O=S(=O)(O)CCC(F)(F)C(F)(F)C(F)(F)C(F)(F)C(F)(F)C(F)(F)F,inactive,6.02 µM (active)
OC(CCl)CCl,inactive,–
OCc1ccccc1,inactive,–
c1ccc(C(O[C@@H]2CCCN(CCc3ccc4c(c3)OCO4)C2)c2ccccc2)cc1,–,20 µM (active)
O=C(Cl)C(F)(F)C(F)(F)C(F)(F)C(=O)Cl,inactive,–
CCCCCCCC/C=C\CCCCCCCC(=O)OC[C@@H](O)[C@H]1OC[C@H](O)[C@H]1O,inactive,–
CCCCCCCCN(C)C,inactive,–
COS(C)(=O)=O,inactive,–
CCCc1ccccc1,inactive,–
COc1cc2c(c(OC)c1OC)-c1ccc(OC)c(=O)cc1[C@@H](NC(C)=O)CC2,inactive,–
COCc1nnc(-c2ccc[n+]([O-])c2)n1-c1c(Cl)c(Cl)cc2[nH]c(=O)c(=O)[nH]c12,inactive,–
CNC(C)=O,inactive,–
CCCCOC(=O)c1ccccc1,inactive,–
OC[C@H]1O[C@@H]2O[C@H]3[C@H](O)[C@@H](O)[C@@H](O[C@H]4[C@H](O)[C@@H](O)[C@@H](O[C@H]5[C@H](O)[C@@H](O)[C@@H](O[C@H]6[C@H](O)[C@@H](O)[C@@H](O[C@H]7[C@H](O)[C@@H](O)[C@@H](O[C@H]1[C@H](O)[C@H]2O)O[C@@H]7CO)O[C@@H]6CO)O[C@@H]5CO)O[C@@H]4CO)O[C@@H]3CO,inactive,–
O=C(O)[C@H](O)[C@@H](O)C(=O)O,inactive,–
FC(F)(F)COC(OCC(F)(F)F)OCC(F)(F)F,inactive,–
OCCNCCO,inactive,–
Cn1cc[nH]c1=S,inactive,–
O=C(O)c1cccc(C(=O)O)c1,inactive,–
CCCCCCCC1CCC(=O)O1 (centres undefined),inactive,–
c1ccc2ncccc2c1,inactive,–
OC(O)(C(F)C(O)(O)C(F)(F)F)C(F)(F)F,inactive,–
CCc1ccc(O)c(C(C)(C)C)c1,–,27.4 µM (active)

# Read-out: not listed separately
# Assay: BSK_hDFCGF_SRB: Viability Assessment in the BioMAP Diversity Plus: hDFCGF Assay (AID 2283061);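 note: cells exposed to compound for 24 h before the read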
# Details: primary human foreskin fibroblasts
# In short: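 Readout is SRB absorbance at 560 nm, reflecting total protein in parallel cultures of human foreskin fibroblasts harvested 24 h after chemical dosing. Activity was fitted bidirectionally relative to DMSO.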
SMILES,AC50,outcome
C[Si](C)(C)C(F)(F)C(F)(F)C(F)(F)F,30 µM (active),inactive
O=C(NO)C1(NS(=O)(=O)c2ccc(Oc3ccc(F)cc3)cc2)CCOCC1,–,inactive
O=C1CN(N=Cc2ccc([N+](=O)[O-])o2)C(=O)N1,–,inactive
OC(Cn1cncn1)(Cn1cncn1)c1ccc(F)cc1F,–,inactive
O=S(=O)(O)CCC(F)(F)C(F)(F)C(F)(F)C(F)(F)C(F)(F)C(F)(F)F,8.85 µM (active),inactive
OC(CCl)CCl,–,inactive
OCc1ccccc1,–,inactive
c1ccc(C(O[C@@H]2CCCN(CCc3ccc4c(c3)OCO4)C2)c2ccccc2)cc1,29 µM (active),–
O=C(Cl)C(F)(F)C(F)(F)C(F)(F)C(=O)Cl,–,inactive
CCCCCCCC/C=C\CCCCCCCC(=O)OC[C@@H](O)[C@H]1OC[C@H](O)[C@H]1O,–,inactive
CCCCCCCCN(C)C,–,inactive
COS(C)(=O)=O,–,inactive
CCCc1ccccc1,–,inactive
COc1cc2c(c(OC)c1OC)-c1ccc(OC)c(=O)cc1[C@@H](NC(C)=O)CC2,–,inactive
COCc1nnc(-c2ccc[n+]([O-])c2)n1-c1c(Cl)c(Cl)cc2[nH]c(=O)c(=O)[nH]c12,–,inactive
CNC(C)=O,–,inactive
CCCCOC(=O)c1ccccc1,–,inactive
OC[C@H]1O[C@@H]2O[C@H]3[C@H](O)[C@@H](O)[C@@H](O[C@H]4[C@H](O)[C@@H](O)[C@@H](O[C@H]5[C@H](O)[C@@H](O)[C@@H](O[C@H]6[C@H](O)[C@@H](O)[C@@H](O[C@H]7[C@H](O)[C@@H](O)[C@@H](O[C@H]1[C@H](O)[C@H]2O)O[C@@H]7CO)O[C@@H]6CO)O[C@@H]5CO)O[C@@H]4CO)O[C@@H]3CO,–,inactive
O=C(O)[C@H](O)[C@@H](O)C(=O)O,–,inactive
FC(F)(F)COC(OCC(F)(F)F)OCC(F)(F)F,–,inactive
OCCNCCO,–,inactive
Cn1cc[nH]c1=S,–,inactive
O=C(O)c1cccc(C(=O)O)c1,–,inactive
CCCCCCCC1CCC(=O)O1 (centres undefined),–,inactive
c1ccc2ncccc2c1,–,inactive
OC(O)(C(F)C(O)(O)C(F)(F)F)C(F)(F)F,–,inactive
CCc1ccc(O)c(C(C)(C)C)c1,36.2 µM (active),–

# Read-out: TIMP metallopeptidase inhibitor 1 (TIMP1), TIMP1 (gene 7076)
# Assay: BSK_hDFCGF_TIMP1: BioMAP Diversity Plus: hDFCGF Assay for TIMP metallopeptidase inhibitor 1 (TIMP1) Biomarker Activity (AID 2283062)
# Details: primary human foreskin fibroblasts; actives raise or lower the signal
# In short: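 Human skin fibroblasts (primary), hDFCGF system; compound exposure 24 h; TIMP-1 by ELISA; bidirectional fit vs DMSO negative control; overt cytotoxicity by SRB in parallel wells.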
SMILES,outcome,AC50
C[Si](C)(C)C(F)(F)C(F)(F)C(F)(F)F,inactive,–
O=C(NO)C1(NS(=O)(=O)c2ccc(Oc3ccc(F)cc3)cc2)CCOCC1,inactive,–
O=C1CN(N=Cc2ccc([N+](=O)[O-])o2)C(=O)N1,inactive,–
OC(Cn1cncn1)(Cn1cncn1)c1ccc(F)cc1F,inactive,–
O=S(=O)(O)CCC(F)(F)C(F)(F)C(F)(F)C(F)(F)C(F)(F)C(F)(F)F,inactive,–
OC(CCl)CCl,inactive,–
OCc1ccccc1,inactive,–
c1ccc(C(O[C@@H]2CCCN(CCc3ccc4c(c3)OCO4)C2)c2ccccc2)cc1,inactive,–
O=C(Cl)C(F)(F)C(F)(F)C(F)(F)C(=O)Cl,inactive,–
CCCCCCCC/C=C\CCCCCCCC(=O)OC[C@@H](O)[C@H]1OC[C@H](O)[C@H]1O,inactive,–
CCCCCCCCN(C)C,inactive,–
COS(C)(=O)=O,inactive,–
CCCc1ccccc1,inactive,–
COc1cc2c(c(OC)c1OC)-c1ccc(OC)c(=O)cc1[C@@H](NC(C)=O)CC2,inactive,–
COCc1nnc(-c2ccc[n+]([O-])c2)n1-c1c(Cl)c(Cl)cc2[nH]c(=O)c(=O)[nH]c12,inactive,–
CNC(C)=O,inactive,–
CCCCOC(=O)c1ccccc1,inactive,–
OC[C@H]1O[C@@H]2O[C@H]3[C@H](O)[C@@H](O)[C@@H](O[C@H]4[C@H](O)[C@@H](O)[C@@H](O[C@H]5[C@H](O)[C@@H](O)[C@@H](O[C@H]6[C@H](O)[C@@H](O)[C@@H](O[C@H]7[C@H](O)[C@@H](O)[C@@H](O[C@H]1[C@H](O)[C@H]2O)O[C@@H]7CO)O[C@@H]6CO)O[C@@H]5CO)O[C@@H]4CO)O[C@@H]3CO,inactive,–
O=C(O)[C@H](O)[C@@H](O)C(=O)O,inactive,–
FC(F)(F)COC(OCC(F)(F)F)OCC(F)(F)F,inactive,–
OCCNCCO,inactive,–
Cn1cc[nH]c1=S,inactive,–
O=C(O)c1cccc(C(=O)O)c1,inactive,–
CCCCCCCC1CCC(=O)O1 (centres undefined),inactive,–
c1ccc2ncccc2c1,inactive,–
OC(O)(C(F)C(O)(O)C(F)(F)F)C(F)(F)F,inactive,–
CCc1ccc(O)c(C(C)(C)C)c1,–,31.1 µM (active)
